Drawing on PubChem BioAssay AID1347426 (Functional Genomics Laboratory (NCATS/FGL), 2020), this text covers median seed-adjusted z-score for 108 sequences.

Among all 31,000 sequences or so, about 1,400 (4.5%) were called active.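 Rule for the calls: active = median seed-adjusted z-score above 1 or below -1; inactive = the rest.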 Shown is part of a subset that was picked to be rich in actives.

The assay is described as follows: Novel Modifiers of Survival Motor Neuron (SMN) Protein: Gene Identification via Genome-wide siRNA Screen.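 Note: luminescence tracks full-length SMN protein made from the SMN2 reporter.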 The settings on record: HEK293T SMN2-luciferase reporter, siRNA knockdown, 72 h; actives lie on both sides. In short, it runs like this:
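siRNA screen, 10418 genes ×3 siRNAs; 1 pmol/well, lipid reverse transfection into HEK293T SMN2-luc reporter line. 72 h, 37 °C, 5% CO2; ONE-Glo readout. Data: neg-ctrl normalized, log10, MAD; hit = MAD >1.0 or < -1.0.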
On the technique in general: In a reporter assay the amount or activity of a reporter protein is the signal.
For the sequence CAGUGUUCGUUCAACCCUATT against ZNF665, the median seed-adjusted z-score was 1.13 (active).

For CGGGCUCCGUAGUCACAUUTT against NAALADL1, the median seed-adjusted z-score is -0.0444 (inactive). The result for AGUUGUUGGAAUGACCUUATT against CLEC5A reads -1.07 (active); that for CCAAGACGAUGAGAGUAUATT against UGCGL2, -0.456 (inactive); that for ACAAUAAGCUGGACCUCUATT against TLR9, -0.0834 (inactive). As to GGAUAAUGAUCGCGAGGAATT against ALS2, the median seed-adjusted z-score was 0 (inactive). As for CGGUUGGAGUUGGAUGACATT against TRIB3, the figure is 0.00635 (inactive); as for GGAUGAUCGAGACCAGUUUTT against XPO4, 0.616 (inactive); as for GAAGCGGCAUUAGCAGAGATT against ISOC1, 0.104 (inactive).

With AGAGCUCACUCGUCCCAAUTT against CXCL16, the median seed-adjusted z-score is 0.201 (inactive). As for GGGUACAACUCUUUGAAGATT against MNAT1, the figure is -0.335 (inactive); as for CCAUGGAUUUUGUACUGCUTT against VPS35, -0.511 (inactive). Consider CGAGAAUGACUAUCUUCAATT against STK32C, for which the median seed-adjusted z-score was -0.311 (inactive). Consider ACAUCAUGAGGAAUGCUAUTT against UCP3, for which the median seed-adjusted z-score was 1.23 (active).

On to GCCUUGAACCUAGGACCAATT against PRAF2, for which the median seed-adjusted z-score is -0.326 (inactive). As for GGAUUAUUUCUGGUUCCUATT against ATP8A2, the figure is 0 (inactive).

As for GGCUUGAUAUUUGACAGAATT against BBOX1, the median seed-adjusted z-score is 0.152 (inactive). As for CGUGAUCAAUAGGAAAAUUTT against CCL8, the figure is 0.436 (inactive); as for GUUUGAUGGUGAUAAGAAATT against PGD, -1.55 (active); as for GCAACUUCAUUUCUCAUCUTT against CA6, 0.349 (inactive).

As to GGAAUGAUCUGACUAACUUTT against PECI, the median seed-adjusted z-score is -0.0254 (inactive). Consider CAACUGCUAGCUGAACGAATT against ITIH2, for which the median seed-adjusted z-score is 0.262 (inactive). As for AGACCGACGUGAAAGAGGATT against HAND2, the figure is 0.0864 (inactive). The result for UUCUCUCCCUAAUAAAAAUTT against AVPR2 reads -0.262 (inactive). As to GCGUGACAGUGAUCCUGUATT against SLC27A5, the median seed-adjusted z-score is 0.441 (inactive).

On to GCAGAUGGUUAUAAGCACATT against GLA, for which the median seed-adjusted z-score was -0.494 (inactive).

Regarding GGAGUGUGAUCGACCCUCATT against KRTAP5-5, the median seed-adjusted z-score was -1.07 (active).

With GGAGAAAACCUUCGAGCAGTT against NKX6-2, the median seed-adjusted z-score is 0.101 (inactive). The result for GGAGGUCAUUAAAACACCATT against HADH reads 1.11 (active); that for GCAAGACCUGGUCAGUAUATT against NOX4, -0.246 (inactive); that for GAACUGCACCAAAGAAACATT against AKTIP, -0.194 (inactive).

Consider GAGUGGGAAUGGUCAGGCUTT against ADORA2B, for which the median seed-adjusted z-score is -0.471 (inactive). As to CUGUAAGAUUAAAUCCCAATT against TMTC4, the median seed-adjusted z-score was -1.16 (active). As for GGAAUGGUUUAAAAUAGAATT against NUDT3, the figure is 0.674 (inactive); as for GGAGUGUGAUGAUUCGUGATT against DGKK, 0 (inactive).

Consider GCAGCAACAUUAUUGUCUUTT against CLDN17, for which the median seed-adjusted z-score was 0 (inactive). The result for GGAGCAUACAGAACGGACATT against SIPA1L3 reads 0 (inactive); that for CAAAAGACCUGUAAUAAGATT against MAGT1, -0.0855 (inactive). The result for CAAGCCCUCUGAAACAGUUTT against ADRA1A reads -1.06 (active); that for GCCUCGUUCUGAAGACGAUTT against LIPC, 0.244 (inactive); that for CAGUGAGGCUGUUCUCGAATT against LIMCH1, 0.125 (inactive). For the sequence GACGAUGAAUGAAAAGGCATT against NRBP1, the median seed-adjusted z-score was -1.13 (active).

CCACCUCUACCAAACAUUUTT against IL2RG: the median seed-adjusted z-score was -0.155 (inactive). The result for GCAUGAACGCGGUCAUGAUTT against RAB40C reads -0.161 (inactive). The result for UAAUCAAGCUGAAAACAGATT against TRYX3 reads 2.3 (active); that for GCCUAGACCUCUUCGCUUUTT against PASK, 0 (inactive).

As to CAACUUCUAUAGUCGAAUATT against TXNDC3, the median seed-adjusted z-score was -0.649 (inactive).

GAACUGACAAGCUUAGUAATT against SAP18: the median seed-adjusted z-score is 2.14 (active). The result for UUACAUUGAUUACACUGGATT against RBM24 reads 0.0471 (inactive). For GAUUCAGUGUGGGAGAGUUTT against MCAT, the median seed-adjusted z-score is 0 (inactive).

CAGGUAUUCUGGUCAAUAUTT against ATL3: the median seed-adjusted z-score was 0.201 (inactive). For CAAGAACUCGGAUAAUGAUTT against IL2RG, the median seed-adjusted z-score is -0.155 (inactive). The result for CAUAGUAGAUCAAAUCUUATT against ZNF284 reads 0.21 (inactive). As for GCACGAUAUUAUGAUCCAATT against PPAT, the figure is -1.51 (active); as for GGUAAACGCAAAGCACUGATT against MAP2K4, -0.366 (inactive); as for GGCAAGUAGAUAGUACAUUTT against ZNF507, -0.262 (inactive). The result for AGUGUACAAUCGAUAAAAATT against ESR2 reads -1.1 (active). With CCCUAUCCAUGUUCCAUGUTT against HDAC10, the median seed-adjusted z-score was -0.165 (inactive).

On to AGGUCAUUGCUGAGAAGUATT against FMNL1, for which the median seed-adjusted z-score is -0.3 (inactive). As for CCGCUGCAACAACCAGAAATT against LRP3, the figure is -1.05 (active); as for CGGAUACGCUAAAAAUCAATT against B3GNTL1, 0 (inactive). As for GAAGCUACAUGGGAAGUGUTT against SIRT7, the figure is -0.427 (inactive). As for CAGAGGAACUGACACCAUUTT against ETFA, the figure is -0.0619 (inactive). With GAAGCACAUUGUUUCCAGATT against SERGEF, the median seed-adjusted z-score is -0.308 (inactive).

Regarding GGAUUAUAUUGACAUCAGUTT against DLST, the median seed-adjusted z-score was 1.16 (active). The result for CAACGAGAAUGACUGCUGATT against PTPDC1 reads -0.191 (inactive); that for GGGACACGCUAAAAGGAGATT against GNB4, 0.015 (inactive). As for CUACAGCCUAUAUAUGAAATT against FCRL1, the figure is -0.873 (inactive); as for GAAUGAGUUUUGUCAUGGATT against SUV39H2, -0.279 (inactive).

For GACGACCAAUUAUAGUUUATT against ZRANB1, the median seed-adjusted z-score is -0.347 (inactive). For the sequence GGUCCAAAGGGAUCAGGAATT against EMR2, the median seed-adjusted z-score was 0.0569 (inactive).

Take GCAUCUACGUGGGUAACUUTT against SFRS1: the median seed-adjusted z-score is -1.66 (active). GGAUGUUCACAACCGAAUUTT against CTNNB1: the median seed-adjusted z-score is 0.0802 (inactive). In the case of GAGAGAUUGUGAUUGGAGATT against BHMT, the median seed-adjusted z-score is 0 (inactive). Take GGAUCAGUAAUAUACCACATT against MTFMT: the median seed-adjusted z-score was -0.0119 (inactive).

For CACUUGAUGUUAUUCGUGUTT against MOAP1, the median seed-adjusted z-score was 0.0405 (inactive). The result for CCAUAGUCUUCAUCUACGATT against GPR153 reads -1.08 (active); that for GGAGCUUCCCUAUAGUGAATT against HDAC3, 0.579 (inactive); that for GCACAGUAGUCACCAAUGATT against FUCA2, 0.562 (inactive).

As to GGACAAGAAGCAAAUGACATT against OLIG2, the median seed-adjusted z-score was 0.00944 (inactive). As for GCAACAACCUGAUUAAGGATT against MED24, the figure is -2.3 (active).

GGAUAUCACAGAAGGAUAUTT against ANXA4: the median seed-adjusted z-score was -0.0932 (inactive).

With AAGACGAACUUGAGCUGGATT against MAPK8IP1, the median seed-adjusted z-score is 0.576 (inactive). As for CAACUUCACUCAGAACCCATT against MARCO, the figure is 0.137 (inactive). The result for GGAUCUGACAGUUCCAGAATT against CLDN20 reads -0.00173 (inactive); that for GAAUGUAUCAGCUACCGAUTT against HYAL4, -0.236 (inactive); that for CGGUUACGAUAAUGCGUUATT against ENPP5, -0.0499 (inactive). On to GCGGCUCCAUUUACCAGAATT against VDAC1, for which the median seed-adjusted z-score is 0.133 (inactive).

Take GACCCGGUAUAUGAACUCATT against UCP3: the median seed-adjusted z-score was 1.23 (active). For GUCCGUUAACUAUCUGUUATT against GNAI3, the median seed-adjusted z-score was 0.0656 (inactive).

Regarding GCGUGGACCCAAAUCAAUATT against KARS, the median seed-adjusted z-score is -0.152 (inactive). GCUUCUUAGCUGAGGAAAATT against RDH11: the median seed-adjusted z-score was -0.241 (inactive). As for GCUCUAGGCUUCAAGGCAATT against CTSL3, the figure is 1.07 (active); as for AAUCAGAUUCUCAACCUAATT against KRT10, 0.493 (inactive). The result for GCAGGUCACGGUUGAUGUATT against FANCA reads 0.418 (inactive). Consider CGGGAGUUUUUGGAACUGATT against MMS19L, for which the median seed-adjusted z-score was 0.898 (inactive). As for CCUGGAUUACAUCUACUUATT against EPHB6, the figure is -0.0275 (inactive); as for GCUCAAAUGGAGAACUAAATT against GALNT8, -0.283 (inactive). Consider GUAUCAUGGAUGGAAAAGATT against ASRGL1, for which the median seed-adjusted z-score was 0 (inactive). The result for GAUCCUCAGUAAACCUAUUTT against DDX46 reads -1.24 (active); that for UUAUCACAGAGCAACCUAATT against NUBPL, 0.105 (inactive); that for GGUUGUUGUAUACUUGCAATT against LIPJ, 0.295 (inactive). As for GUGCCACCGGAGCUAGUAATT against KCNK4, the figure is -0.446 (inactive). The result for GAGCAGUACUGGGAAGAGATT against CARD14 reads -0.104 (inactive). CCAUCUGCUUUCCCGAGUATT against GNAZ: the median seed-adjusted z-score is -0.604 (inactive).

CAUGAACCCUUGGUAGAUATT against TBRG1: the median seed-adjusted z-score was -1.47 (active). The result for GGGCGGUCAUGGUUUUGAATT against CHST13 reads -0.447 (inactive); that for GGACGGAAAACAGUCUUAATT against OAS2, 0.0758 (inactive).
